# Source: PubChem BioAssay AID1063 (University of Pittsburgh Molecular Library Screening Center, 2008)
# The whole screen tested about 200,000 compounds, of which about 18,000 (9%) were called active. The full list was thinned out, with actives kept by preference. Values without a mark were called inactive. Rule as the data show it: active = inhibition above about 50%; inactive = the rest.
# Experiment: Leishmania major promastigote growth inhibition, primary screen (AID 1063);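 also: promastigotes grown with compound for 44 hours at 28 °C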
# Conditions: Leishmania major promastigotes, resazurin fluorescence viability; at 10 µM; hits give high values
row,Structure (SMILES),inhibition
1,CCOc1ccc(S(=O)(=O)N2CCCCCC2)c2ccccc12,14%
2,COc1ccc(C(C(O)C(=O)c2c[nH]c3ccccc23)N2CCN(c3ccccc3)CC2)cc1 (stereo not given),60.7% (active)
3,S=C(NCc1ccco1)Nc1ccc2c(c1)OCCO2,-4.58%
4,CCOc1cc(N2CCOCC2)c(OCC)cc1NC(=O)c1ccc(C)s1,6.96%
5,COc1ccc(-c2csc(N3CCN(Cc4ccc5c(c4)OCO5)CC3)n2)cc1,76.3% (active)
6,Cn1c(SCC(=O)Nc2ccc(Br)cc2F)nnc1-c1ccco1,-5.27%
7,Cc1cc(/C=C2/C(=N)N3C(=NC2=O)SN=C3S(C)(=O)=O)c(C)n1-c1ccccc1,3.11%
8,Cc1cccc(NC(=O)c2sc(-c3ccccc3)nc2-c2ccc([N+](=O)[O-])cc2)c1,99.5% (active)
9,CCOC(=O)N1CCN(CC(=O)Nc2ccc(F)cc2)CC1,-5.71%
10,O=C(/C=C/c1ccc2c(c1)OCO2)NCc1cn2cc(Cl)ccc2n1,-4.11%
11,O=C(Nc1ccc2c(c1)OCO2)c1ccc(N2C(=O)c3ccccc3C2=O)cc1,-0.72%
12,CC(=O)NCC(=O)N1CCCC(C(=O)c2ccc3c4c(cccc24)CC3)C1 (stereo not given),1.15%
13,CN(CCN1CCOCC1)Cc1nc(-c2ccc3c(c2)OCO3)no1,39.3%
14,CC(=O)Nc1ccc(S(=O)(=O)Nc2nccc(/C=C/c3ccccc3F)n2)cc1,-6.64%
15,N#C/C(=C(\O)C(F)(F)F)c1nnc2n1CCCCC2,-2.09%
16,c1ccc(C(c2ccccc2)N2CCN(Cc3nnnn3C3CCCCC3)CC2)cc1,9.22%
17,CCc1ccc(NC(=O)N2CCN(c3ccccc3)CC2)cc1,25.5%
18,O=c1nc(N/N=C/c2ccco2)cn[nH]1,-3.61%
19,COc1cccc(CN(C)CC(=O)NCc2ccccc2Cl)c1OC,2.93%
20,COc1cccc(/C=N/NC(=O)c2cccc([N+](=O)[O-])c2)c1OS(=O)(=O)c1ccc(C)cc1,55.1% (active)
21,COc1ccc(C(C[N+](=O)[O-])n2nc(C)cc2C)cc1 (stereo not given),100% (active)
22,O=C(/C=C/c1cccc([N+](=O)[O-])c1)NCCSCc1ccco1,59.6% (active)
23,Cn1cc(/C=C/c2nc3ccccc3c(=O)n2-c2cccc([N+](=O)[O-])c2)c2ccccc21,63.9% (active)
24,COc1ccc(C/C(N)=N/OC(=O)c2ccco2)cc1OC,-5.88%

row,Structure (SMILES),inhibition
1,OCCNCc1cccc(OCc2ccccc2Cl)c1,88.8% (active)
2,Cc1cccc(-n2c(C)cc(/C=N\NC(=O)c3cccs3)c2C)c1,17.2%
3,Cc1ccccc1C(CC(=O)c1cccs1)C(C#N)C#N (stereo not given),83.5% (active)
4,CCCOc1ccc(C(=O)NCCc2ccccc2)cc1,7.66%
5,CC(=O)Nc1ccc(NC(=O)COc2ccc(S(=O)(=O)NC(C)c3ccccc3)cc2)cc1 (stereo not given),-0.2%
6,CCCCCCC(=O)Nc1nc(C)c(-c2csc(Nc3cccc(OC)c3)n2)s1,56.1% (active)
7,O=C(CCN1C(=O)c2ccccc2C1=O)Nc1ccncc1,-8.03%
8,CCN(C(=O)CN1CCN(Cc2ccccc2)CC1)c1c(N)n(Cc2ccccc2)c(=O)[nH]c1=O,-0.59%
9,Cc1nnc(SCC(=O)N/N=C/c2cn(-c3ccccc3)nc2-c2ccc(F)cc2)n1-c1ccccc1,-0.75%
10,Nc1c(C(=O)O)cnn1-c1ccccc1,-2.24%
11,O=C(Nc1ccc(-c2ccc3nncn3n2)cc1)C1CCCCC1,-4.63%
12,CNC(=S)Nc1ccc([N+](=O)[O-])cc1,6.53%
13,CCc1ccc(CNC(=O)C2CCCN(c3nc4ccccc4o3)C2)cc1 (stereo not given),0.6%
14,O=C(CCCCCNC(=O)c1ccccc1)N/N=C/c1ccccc1,-3.34%
15,Cc1ccc(CN(Cc2cccnc2)C(=S)Nc2cccc(Cl)c2C)cc1,21.5%
16,COc1ccc(Cn2nnc3c(=O)[nH]c(C4CCN(C(=O)c5ccccc5Cl)CC4)nc32)cc1,-0.57%
17,O=C(NCc1ccc(F)cc1)C(c1ccccc1)N(C(=O)c1csnn1)C1CC1 (stereo not given),-1.88%
18,Cc1ccc(Nc2cc(C)nc3c(C)ccc([N+](=O)[O-])c23)cc1,87.2% (active)
19,Cc1ccc(S(=O)(=O)/N=C(/Nc2ccc3[nH]c(=O)[nH]c3c2)c2ccccc2)cc1,-4.98%
20,O=C(NC(=S)Nc1ccc(S(=O)(=O)Nc2ncccn2)cc1)c1cccc(Br)c1,-8.62%
21,COc1cccc(NC(=O)CC2C(=O)NCCN2C(=S)Nc2ccc(F)cc2)c1 (stereo not given),-2.74%
22,Cc1ccc(C2CC(c3cccc(Br)c3)n3nc(N)nc3N2)cc1 (stereo not given),89.8% (active)
23,COc1ccc(CCNC(=O)Cn2c(=O)n(CC3CCCO3)c(=O)c3ccccc32)cc1OC (stereo not given),-4.82%
24,COC(=O)c1cc(C(=O)CSc2nc(C)cc(C)n2)ccc1O,-2.37%

row,Structure (SMILES),inhibition
1,COc1ccccc1N(C(=O)Cn1nnc2ccccc21)C(C(=O)NCc1ccco1)c1ccc(C)o1 (stereo not given),-2.13%
2,COc1ccc(S(=O)(=O)N(C)C)cc1NC(=O)CSc1ncccn1,6.96%
3,CC(=O)Nc1ccccc1OC(=O)N1CCOCC1,-2.48%
4,O=S(=O)(c1ccc(F)cc1)N1CCN(Cc2ccccc2C(F)(F)F)CC1,51.1% (active)
5,O=C(c1cccc(S(=O)(=O)N2CCOCC2)c1)N1CCOCC1,-2.4%
6,CC(=C1C(=O)c2ccccc2C1=O)N1CCN(c2ccccn2)CC1,-2.16%
7,Cc1csc(OCC(=O)Nc2ccc(C)c(C)c2)n1,-3.8%
8,Cc1cc([N+](=O)[O-])nn1CCCC(=O)Nc1cccnc1Cl,-6.69%
9,c1cnc(NC2C3CC4CC(C3)CC2C4)nc1 (stereo not given),27.5%
10,Cc1nc([N+](=O)[O-])nn1C12CC3CC(CC(Br)(C3)C1)C2,98.2% (active)
11,COc1cccc(CNC(=O)CCC2CCCN(C(=O)c3cc(C)[nH]n3)C2)c1 (stereo not given),-7.13%
12,COc1ccc(OC)c(C(c2nnnn2C(C)(C)C)N2CCc3ccccc3C2)c1 (stereo not given),88.9% (active)
13,c1ccc(-c2nc(NCc3ccco3)c3ccccc3n2)cc1,66.3% (active)
14,Cc1cccc(N=C2NC(=O)/C(=C/c3cn(C)c4ccccc34)S2)c1,10.8%
15,O=C(CCCn1c(=O)c2sccc2n(CC(=O)NCC2CCCO2)c1=O)NCc1ccco1 (stereo not given),-8.29%
16,CCCCn1ccnc1C(=O)c1cccc(S(=O)(=O)N2c3ccccc3CC2C)c1 (stereo not given),0.6%
17,COCCCN(C(=S)Nc1c(C)cc(C)cc1C)C(C)c1ccncc1 (stereo not given),1.38%
18,CCOc1ccc2c(c1)C(c1ccc(C)cc1)=NNC(c1ccc(C)cc1)=N2,17.4%
19,Cc1ccc(S(=O)(=O)N2CCN(C(=O)c3cccs3)CC2)cc1,-4.13%
20,O=C(CSc1nn(-c2ccc(F)cc2)c(=S)s1)NC1CCS(=O)(=O)C1 (stereo not given),2.16%
21,OCCC1CN(Cc2cccc(OC3CCCC3)c2)CCN1Cc1ccsc1 (stereo not given),80.5% (active)
22,COc1ccc(N(C(=O)c2cccnc2)S(=O)(=O)c2ccc3c(c2)n(C)c(=O)n3C)cc1,0.4%
23,CCOc1ccc(-n2c(O)c(/C=N/Nc3nc(C)cc(C)n3)c3ccccc3c2=O)cc1,14%
24,CCCCn1c(N)c(N2CCOCC2)c(=O)n(CC(=O)NCCc2ccccc2)c1=O,1.59%

row,Structure (SMILES),inhibition
1,N=c1n(Cc2ccc(Cl)cc2)c2ccccc2n1CC(O)c1ccco1 (stereo not given),85.3% (active)
2,COc1ccc(N2CCN(CCCNC(=O)C3CCN(S(=O)(=O)N4CCOCC4)CC3)CC2)cc1,-4.04%
3,O=C(NNC(=S)Nc1ccc(Br)cc1Cl)c1ccco1,0.76%
4,NC(=O)COC(=O)c1cc(S(=O)(=O)N2CCN(c3ccccc3)CC2)ccc1Cl,-1.75%
5,Cc1ccc(S(=O)(=O)NC(C(=O)N2CCOCCOCCOCCOCC2)c2ccccc2)cc1 (stereo not given),-7.01%
6,CC(NC(=S)Nc1ccc(OC(F)F)cc1)c1ccc(F)cc1 (stereo not given),36.8%
7,O=C(O)CSc1nccc2ccccc12,-6.68%
8,O=C(COc1ccc2ccccc2c1)N1CCN(C(=O)c2cccs2)CC1,-4.2%
9,CCOCCCNC(=O)C(NC(=O)c1ccccc1O)c1ccccc1 (stereo not given),-1.57%
10,COc1cccc(NC(=O)c2ccc3c(SCC(=O)O)c4c(nc3c2)CCCC4)c1,7.5%
11,COc1cccc(-n2c(SCC(=O)c3c[nH]c4ccccc34)nc3ccccc3c2=O)c1,92.9% (active)
12,C=CCOCCN(C)C1=NS(=O)(=O)c2ccccc21,-5.84%
13,O=C(O)CCCCCNc1ncnc2ccc(Br)cc12,-1.72%
14,CCCC/S(C)=N/S(=O)(=O)c1ccc(C)cc1 (stereo not given),-10.2%
15,COc1cccc(C(O)Cc2nc3ccccc3n2C)c1OC (stereo not given),9.44%
16,NS(=O)(=O)c1ccc(Nc2nc(-c3ccccc3)cs2)cc1,81.2% (active)
17,Cc1ccccc1-n1c(C)cc(/C=C2\NC(=O)NC2=O)c1C,7.26%
18,CCCNC(=S)N1CCCC(c2nc3ccccc3[nH]2)C1 (stereo not given),7.49%
19,O=c1cc(CO)oc(CN2CCC(Cc3ccccc3)CC2)c1O,-2.15%
20,Cn1c(NN)nc2sc3c(c2c1=O)CCC3,-2.23%
21,O=C(O)c1ccc(N/N=C/c2ccc3ncccc3c2)cc1,-9.46%
22,O=C(CNC(=O)c1cc2c(s1)CCC2)Nc1ccccc1Br,-6.67%
23,Cc1ccc(-n2cc(CN(C)Cc3nccn3C)c(-c3cccc(C)c3)n2)cc1,39%
